Assay [1] can be described thus: resazurin metabolic signal in HepG2 cells – cell-based, resazurin fluorescence, 24 h, PK04 Diversity Set, profiling panel (AID 1172). Also: test concentration not given here. The note with it: HepG2 viability, higher = more signal.
The nature of assay [2]: budding yeast growth changes without added modifier – OD600, strain BY4716, 24 h, basal condition, primary screen (AID 1173). The note with it: S. cerevisiae BY4716 growth, OD600, 24 h; higher = more signal, called active from +8 up or from −8 down.
Assay [3] can be described thus: viability profiling in MM1S myeloma cells – cell-based, resazurin fluorescence, basal, 24 h, PK04 Diversity Set, profiling panel (AID 1174).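 Also: MM1S multiple myeloma cell line; test concentration not given here.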 Particulars: higher = more signal, called active from +8 up or from −8 down. A general note: Alamar Blue is a resazurin reagent that responds to reducing activity.
Assay [4] has as its target Dihydroorotate dehydrogenase (quinone), mitochondrial (Plasmodium falciparum (isolate 3D7)) (UniProt Q08210). Kind of assay: inhibition of P. falciparum DHODH – biochemical, C-terminal His tag, absorbance 600 nm, primary screen (AID 1175).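 Also: recombinant parasite enzyme with a five histidine tag at its C terminus; test concentration not given here.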 Particulars: PfDHODH enzyme, DCIP absorbance 600 nm; higher = more signal, called active from +8 up or from −8 down.
The nature of assay [5]: inhibition of PAO1 biofilm formation – strain PAO1, LB-PBS medium, absorbance 600 nm, primary screen (AID 1176). Also: test concentration not given here. Particulars: P. aeruginosa PAO1 growth/biofilm, A600, 12 h; higher = more signal.
The nature of assay [6]: growth modulation of vineyard yeast isolate – strain RM11-1a, OD600, basal, 24 h, primary screen (AID 1177).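 Also: cultures grown under basal conditions with no added stressor; test concentration not given here.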 Particulars: S. cerevisiae RM11-1a growth, OD600, 24 h; higher = more signal, called active from +8 up or from −8 down.
The nature of assay [7]: growth of efflux-deficient E. coli DRC39 – strain DRC39, OD650, 24 h, E. coli filamentation inducers, primary screen (AID 1178).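 Also: growth measured as culture turbidity by optical density at 650 nm; test concentration not given here.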 The note with it: E. coli DRC39 acrAB, higher = more signal, called active from +8 up or from −8 down.
Assay [8] can be described thus: growth of efflux-deficient E. coli DRC39 – strain DRC39, OD650, 48 h, E. coli filamentation inducers, primary screen (AID 1179).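 Also: screen aims at cell division blockers that make cells filament.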 The note with it: E. coli DRC39 delta-acrAB growth, higher = more signal, called active from +8 up or from −8 down.
Assay [9] in a line: viability profiling in RPMI8226 myeloma cells – cell-based, resazurin fluorescence, basal, 24 h, PK04 Diversity Set, profiling panel (AID 1180).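 Also: RPMI8826 multiple myeloma cell line at 5000 cells per well; test concentration not given here.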 Particulars: higher = more signal.
Assay [10] deals with E3 ubiquitin-protein ligase XIAP (Homo sapiens) (UniProt P98170). Kind of assay: small molecules binding XIAP protein – biophysical, small-molecule microarray, fluorescence 635 nm, primary screen (AID 1181).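 Also: score merges 667 nm emission and signal to noise over triplicate slides.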 Particulars: higher = more signal.

Active and inactive are the calls of the source. Unless noted, no rule for the calls is given here.

Sequence of Dihydroorotate dehydrogenase (quinone), mitochondrial (Plasmodium falciparum (isolate 3D7)) (Q08210 whole entry, looked up): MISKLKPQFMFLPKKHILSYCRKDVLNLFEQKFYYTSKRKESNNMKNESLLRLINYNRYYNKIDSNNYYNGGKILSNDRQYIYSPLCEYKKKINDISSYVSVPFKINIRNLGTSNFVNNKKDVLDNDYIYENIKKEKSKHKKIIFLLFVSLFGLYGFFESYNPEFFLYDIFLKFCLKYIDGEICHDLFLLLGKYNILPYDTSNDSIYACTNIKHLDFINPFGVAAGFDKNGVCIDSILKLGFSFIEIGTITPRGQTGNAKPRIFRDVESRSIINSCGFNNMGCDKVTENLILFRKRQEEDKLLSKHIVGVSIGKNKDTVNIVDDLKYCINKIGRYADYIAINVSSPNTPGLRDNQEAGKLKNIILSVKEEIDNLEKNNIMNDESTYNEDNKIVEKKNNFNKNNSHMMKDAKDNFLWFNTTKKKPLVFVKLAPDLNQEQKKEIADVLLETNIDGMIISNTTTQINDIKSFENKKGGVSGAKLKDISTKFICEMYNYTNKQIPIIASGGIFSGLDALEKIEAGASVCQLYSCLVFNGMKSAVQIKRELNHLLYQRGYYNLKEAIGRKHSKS
Sequence of E3 ubiquitin-protein ligase XIAP (Homo sapiens) (P98170 whole entry, looked up): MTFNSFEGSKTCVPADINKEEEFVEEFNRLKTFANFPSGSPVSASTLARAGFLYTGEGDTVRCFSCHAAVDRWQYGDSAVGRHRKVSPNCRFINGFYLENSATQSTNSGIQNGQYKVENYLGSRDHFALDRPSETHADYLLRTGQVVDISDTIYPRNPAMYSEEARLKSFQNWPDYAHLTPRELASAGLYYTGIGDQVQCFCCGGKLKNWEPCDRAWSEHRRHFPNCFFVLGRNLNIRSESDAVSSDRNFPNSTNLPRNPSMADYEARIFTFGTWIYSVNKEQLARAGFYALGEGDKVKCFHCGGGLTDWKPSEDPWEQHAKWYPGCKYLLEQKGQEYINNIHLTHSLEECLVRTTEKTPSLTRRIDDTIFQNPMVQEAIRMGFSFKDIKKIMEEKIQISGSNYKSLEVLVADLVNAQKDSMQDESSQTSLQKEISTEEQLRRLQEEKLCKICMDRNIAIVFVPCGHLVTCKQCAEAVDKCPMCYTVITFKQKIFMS

Take `COCCOC(=O)N1C(=O)[C@@]2(c3ccccc31)[C@H](c1ccc(O)cc1)N1[C@H](c3ccccc3)[C@H](c3ccccc3)OC(=O)[C@H]1[C@@H]2C(N)=O`: the z-score is -0.701 in [1]; 0.652 (inactive) in assay [2]; -0.916 (inactive) in assay [3]; 0.125 (inactive) in [5]; 0.623 (inactive) in assay [6]; 0.596 (inactive) in assay [7]. Further, the z-score in [8] was 0.687 (inactive); in [9] it was -1.01. Moreover, the composite z-score in assay [4] is -0.766 (inactive); in assay [10], 0.0228.
Regarding `[N-]=[N+]=NCc1ccccc1[C@@H]1OC(c2ccc(OCCCO)cc2)=N[C@]1(Cc1ccccc1N=[N+]=[N-])C(N)=O`, the z-score in assay [1] is -0.0426; in [2], -2.11 (inactive); in assay [3], -0.727 (inactive); in assay [5] it was 0.603 (inactive); in [6] it was 0.604 (inactive); in assay [7], 0.333 (inactive). Besides, the results for the z-score in [8] and in [9] were -0.37 (inactive) and -1.2, respectively. Further, the composite z-score is 0.0263 (inactive) in assay [4] and 0.0656 in [10].
Take `C[C@]1(C(=O)NCC(F)(F)F)c2ccccc2C(=O)N(Cc2cc(F)cc(C(F)(F)F)c2)[C@H]1c1ccc(CO)cc1`: the z-score in assay [1] is 0.378; in assay [2] it was -0.459 (inactive); in assay [3], -0.191 (inactive); in assay [5], 1.32 (inactive); in assay [6], -0.401 (inactive); in assay [7], -0.0567 (inactive). Besides, the z-score in assay [8] was -0.376 (inactive); in [9], 0.532. Also, the values for the composite z-score in assay [4] and in [10] were -0.191 (inactive) and -0.0884, respectively.
Consider `O=C1OCCC/C=C\[C@H]2OC34C=CCN(CCN5CCOCC5)C(=O)[C@H]3N(CCO)C(=O)[C@@H]4C12` (stereo not given in full), for which the z-score in [1] is -0.881; in assay [2] it was 0.0436 (inactive); in [3] it was -0.562 (inactive); in assay [5], -0.317 (inactive); in assay [6] it was 1.05 (inactive); in assay [7] it was -1.12 (inactive). Also, the z-score was -1.09 (inactive) in [8] and -0.654 in assay [9]. The composite z-score was 0.71 (inactive) in assay [4] and 0.685 in [10].
Take `C=C(C(=O)CC[C@@H](OC(C)=O)c1ccc(OCCO)cc1)C(C)C`: the z-score in [1] was 0.0804; in [2], -0.99 (inactive); in assay [3], -0.522 (inactive); in [5], 1.48 (inactive); in assay [6], 0.156 (inactive); in assay [7], -0.248 (inactive). The z-score in [8] is -0.227 (inactive); in assay [9], -0.271. Moreover, the composite z-score was -1.51 (inactive) in [4] and 0.612 in [10].
For `COCC1C2CC[C@H]3C(OCc4ccc(F)cc4C(F)(F)F)OC[C@]4(C)[C@H]3C2=C(CN4C(=O)OC(C)(C)C)[C@H](C)C1COC` (stereo not given in full), the z-score in assay [1] is -0.422; in [2], 0.236 (inactive); in assay [3], -0.481 (inactive); in [5], 0.383 (inactive); in [6], -3.23 (inactive); in assay [7] it was -0.93 (inactive). Also, the figures for the z-score in assay [8] and in [9] were 0.25 (inactive) and 0.092, respectively. Moreover, the composite z-score in assay [4] is -0.908 (inactive); in assay [10], -0.122.
Consider `C=CCNC(=O)[C@H]1[C@@H]2C(=O)O[C@@H](c3ccccc3)[C@@H](c3ccccc3)N2[C@@H](c2ccc(OCCO)cc2)[C@]12C(=O)N(C(=O)OCCOC)c1ccc(C#CC3(O)CCCCCC3)cc12`, for which the z-score in [1] is -0.162; in [2], 1.33 (inactive); in assay [3], -0.421 (inactive); in assay [5], 1.79 (inactive); in assay [6], 2.43 (inactive); in [7], -0.129 (inactive). Besides, the z-score in assay [8] was 1.16 (inactive); in assay [9], 0.393. For the same compound, the composite z-score in assay [4] was -1.08 (inactive); in [10], -0.0999.
For `CN1C(=O)C2C=CC(C(O)C3=C[C@H]4C[C@@H](C3)C4(C)C)N(Nc3ccc([N+](=O)[O-])cc3[N+](=O)[O-])C2C1=O` (stereo not given in full), the z-score in assay [1] was -0.241; in [2] it was 0.473 (inactive); in assay [3] it was -0.569 (inactive); in assay [5], 0.434 (inactive); in [6], 1 (inactive); in assay [7], -0.146 (inactive). For the same compound, the z-score in assay [8] was -0.476 (inactive); in assay [9], 0.116. Besides, the composite z-score in assay [4] is -0.0042 (inactive); in [10], 0.772.
Consider `COCCOC(=O)N1C(=O)[C@@]2(c3cc(C#Cc4ccc(OC)cc4)ccc31)[C@H](C(N)=O)[C@H]1C(=O)O[C@H](c3ccccc3)[C@H](c3ccccc3)N1[C@@H]2c1ccc(O)cc1`, for which the z-score in assay [1] was -0.0716; in assay [2], -0.823 (inactive); in [3], 0.277 (inactive); in assay [5], 0.886 (inactive); in [6] it was -0.0047 (inactive); in assay [7], -0.102 (inactive). In addition, the z-score is 0.236 (inactive) in assay [8] and -0.394 in assay [9]. Further, the composite z-score in [4] was -0.265 (inactive); in [10], 0.0849.
As to `Cc1c(NC(=O)/C(C#N)=C/C=C/c2ccccc2)c(=O)n(-c2ccccc2)n1C`, the z-score in assay [1] is -0.0273; in assay [2], -0.0874 (inactive); in assay [3], -0.335 (inactive); in assay [5], 0.242 (inactive); in assay [6] it was -0.74 (inactive); in assay [7] it was 1.39 (inactive). Further, the figures for the z-score in [8] and in assay [9] were 0.0139 (inactive) and 0.161, respectively. Besides, the composite z-score was 0.316 (inactive) in assay [4] and 0.313 in assay [10].
For `C=CCC(OC(C)=O)[C@@H]1[C@@H](N(Cc2cc3ccccc3o2)C(=O)c2ccc(C)cc2)c2cc(OCCCO)ccc2N1C(=O)c1ccc(-c2ccccc2)cc1` (stereo not given in full), the z-score in assay [1] is 0.419; in assay [2], -2.68 (inactive); in [3], -0.0884 (inactive); in [5], 0.444 (inactive); in assay [6], -3.8 (inactive); in assay [7], 1.15 (inactive). The z-score in assay [8] was 1.35 (inactive); in [9] it was 1.07. For the same compound, the composite z-score was -3 (inactive) in [4] and 2.75 in assay [10].
As to `CC(c1ccccc1)C(O)C1C=CC2C(=O)N(c3ccccc3)C(=O)C2N1Nc1ccccc1F` (stereo not given), the z-score in [1] was 0.677; in assay [2] it was -0.817 (inactive); in assay [3], 0.0907 (inactive); in assay [5] it was 0.533 (inactive); in assay [6] it was -1.12 (inactive); in assay [7], 0.0976 (inactive). The z-score in assay [8] is 0.669 (inactive); in assay [9], 1.21. In addition, the composite z-score in assay [4] is 0.549 (inactive); in [10], 0.0859.
For `CO[C@H]1O[C@H](CO)[C@@H](OC(=O)Nc2cccc(F)c2)[C@H](OC(=O)Nc2ccccc2-c2ccccc2)[C@@H]1OC(=O)Nc1ccccc1-c1ccccc1`, the z-score was -1.71 in assay [1]; 0.664 (inactive) in [2]; -2.52 (inactive) in assay [3]; 1.39 (inactive) in assay [5]; 2.42 (inactive) in assay [6]; -0.798 (inactive) in assay [7]. Besides, the z-score was 0.689 (inactive) in assay [8] and -1.78 in assay [9]. Besides, the figures for the composite z-score in [4] and in assay [10] were -0.59 (inactive) and 0.117, respectively.

Values taken from PubChem BioAssay.
